# In all, about 5,500 compounds went through this assay and about 2,000 (36%) were called active. Roughly 18% stayed inconclusive and do not appear here. The list shows a part of the results. Values without a mark were called inactive. No stated cut-off is given here; in the data, active means normalized growth mostly below about 0.91 (no sharp cut-off); inconclusive means no clear call, values can overlap the other calls; inactive means mostly above about 0.92.
# Test: chemical genetic growth profiling, strain panel (AID 1159580);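 further: tested at 20 µM; growth read once vehicle control cultures reached saturation at 30 °C; 1 = growth at the plate median or of vehicle wells; lower values mean less growth of the strain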
# Details: growth OD
smiles,measurement,setting,value
C[C@@H]1CC[C@@]23CCC4(C)[C@@](C=CC5[C@@]6(C)CC[C@H](O)C(C)(C)C6CC[C@]54C)(OC2=O)C3[C@H]1C (stereo partly drawn),normalized growth,"S. cerevisiae deletion strains, locus YJR043C, strain POL32, hits give low values",1
same,normalized growth,"S. cerevisiae deletion strains, locus YJR066W, strain TOR1, hits give low values",0.991
same,normalized growth,"S. cerevisiae deletion strains, locus YJR075W, strain HOC1, hits give low values",1.02
same,normalized growth,"S. cerevisiae deletion strains, locus YKL009W, strain mrt4, hits give low values",1.26 [resistant] (active)
same,normalized growth,"S. cerevisiae deletion strains, locus YKL085W, strain MDH1 (second series), hits give low values",1
same,normalized growth,"S. cerevisiae deletion strains, locus YKL085W, strain MDH1, hits give low values",1
same,normalized growth,"S. cerevisiae deletion strains, locus YKL160W, strain elf1, hits give low values",1.01
same,normalized growth,"S. cerevisiae deletion strains, locus YKL190W, strain CNB1, hits give low values",1.01
same,normalized growth,"S. cerevisiae deletion strains, locus YKR001C, strain vps1, hits give low values",1.06
same,normalized growth,"S. cerevisiae deletion strains, locus YKR026C, strain gcn3, hits give low values",1.01
same,normalized growth,"S. cerevisiae deletion strains, locus YKR091W, strain srl3, hits give low values",1
same,normalized growth,"S. cerevisiae deletion strains, locus YLL001W, strain dnm1, hits give low values",1.02
same,normalized growth,"S. cerevisiae deletion strains, locus YLL026W, hits give low values",1
same,normalized growth,"S. cerevisiae deletion strains, locus YLL041C, strain sdh2, hits give low values",1
same,normalized growth,"S. cerevisiae deletion strains, locus YLR027C, strain aat2, hits give low values",1
same,normalized growth,"S. cerevisiae deletion strains, locus YLR039C, strain RIC1, hits give low values",1.09
same,normalized growth,"S. cerevisiae deletion strains, locus YLR058C, strain SHM2, hits give low values",1.02
same,normalized growth,"S. cerevisiae deletion strains, locus YLR102C, strain apc9, hits give low values",1.03
same,normalized growth,"S. cerevisiae deletion strains, locus YLR113W, strain HOG1, hits give low values",1.02
same,normalized growth,"S. cerevisiae deletion strains, locus YLR221C, strain rsa3, hits give low values",0.998
same,normalized growth,"S. cerevisiae deletion strains, locus YLR258W, strain gsy2, hits give low values",0.996
same,normalized growth,"S. cerevisiae deletion strains, locus YLR262C, strain YPT6 (second series), hits give low values",1.02
same,normalized growth,"S. cerevisiae deletion strains, locus YLR262C, strain YPT6, hits give low values",1.09
same,normalized growth,"S. cerevisiae deletion strains, locus YLR268W, strain sec22, hits give low values",1.03
same,normalized growth,"S. cerevisiae deletion strains, locus YLR320W, strain mms22, hits give low values",1.01
same,normalized growth,"S. cerevisiae deletion strains, locus YLR330W, strain CHS5, hits give low values",1.03
same,normalized growth,"S. cerevisiae deletion strains, locus YLR342W, strain FKS1 (second series), hits give low values",1.02
same,normalized growth,"S. cerevisiae deletion strains, locus YLR342W, strain FKS1, hits give low values",1.01
same,normalized growth,"S. cerevisiae deletion strains, locus YLR357W, strain rsc2, hits give low values",1.07
same,normalized growth,"S. cerevisiae deletion strains, locus YLR370C, strain arc18, hits give low values",1.01
same,normalized growth,"S. cerevisiae deletion strains, locus YLR371W, strain rom2, hits give low values",1.29 [resistant] (active)
same,normalized growth,"S. cerevisiae deletion strains, locus YLR384C, strain iki3, hits give low values",0.981
same,normalized growth,"S. cerevisiae deletion strains, locus YLR418C, strain cdc73, hits give low values",1.07
same,normalized growth,"S. cerevisiae deletion strains, locus YML016C, strain PPZ1, hits give low values",1.01
same,normalized growth,"S. cerevisiae deletion strains, locus YML032C, strain rad52, hits give low values",1.02
same,normalized growth,"S. cerevisiae deletion strains, locus YML120C, strain ndi1, hits give low values",1
same,normalized growth,"S. cerevisiae deletion strains, locus YML124C, strain tub3, hits give low values",1
same,normalized growth,"S. cerevisiae deletion strains, locus YMR058W, strain fet3, hits give low values",1
same,normalized growth,"S. cerevisiae deletion strains, locus YMR078C, strain ctf18, hits give low values",0.991
same,normalized growth,"S. cerevisiae deletion strains, locus YMR125W, strain sto1, hits give low values",1.01
same,normalized growth,"S. cerevisiae deletion strains, locus YMR129W, hits give low values",0.997
same,normalized growth,"S. cerevisiae deletion strains, locus YMR205C, strain PFK2, hits give low values",1.02
same,normalized growth,"S. cerevisiae deletion strains, locus YMR223W, strain ubp8, hits give low values",1.08
same,normalized growth,"S. cerevisiae deletion strains, locus YMR231W, strain pep5, hits give low values",0.98
same,normalized growth,"S. cerevisiae deletion strains, locus YMR307W, strain GAS1, hits give low values",1.13
same,normalized growth,"S. cerevisiae deletion strains, locus YNL067W, strain RPL9B, hits give low values",1.01
same,normalized growth,"S. cerevisiae deletion strains, locus YNL071W, strain lat1, hits give low values",1.01
same,normalized growth,"S. cerevisiae deletion strains, locus YNL183C, strain NPR1, hits give low values",0.998
same,normalized growth,"S. cerevisiae deletion strains, locus YNL209W, strain ssb2, hits give low values",1.01
same,normalized growth,"S. cerevisiae deletion strains, locus YNL233W, strain BNI4, hits give low values",1.05
same,normalized growth,"S. cerevisiae deletion strains, locus YNL248C, strain rpa49, hits give low values",1.01
same,normalized growth,"S. cerevisiae deletion strains, locus YNL250W, strain rad50, hits give low values",1
same,normalized growth,"S. cerevisiae deletion strains, locus YNL271C, strain bni1, hits give low values",0.994
same,normalized growth,"S. cerevisiae deletion strains, locus YNL298W, strain CLA4, hits give low values",1
same,normalized growth,"S. cerevisiae deletion strains, locus YNL307C, strain MCK1, hits give low values",1
same,normalized growth,"S. cerevisiae deletion strains, locus YNL322C, strain KRE1 (second series), hits give low values",0.998
same,normalized growth,"S. cerevisiae deletion strains, locus YNR049C, strain mso1, hits give low values",1.01
same,normalized growth,"S. cerevisiae deletion strains, locus YNR052C, strain pop2, hits give low values",1.02
same,normalized growth,"S. cerevisiae deletion strains, locus YOL006C, strain TOP1, hits give low values",1.08
same,normalized growth,"S. cerevisiae deletion strains, locus YOL012C, strain htz1",2.58 [resistant] (active)
same,normalized growth,"S. cerevisiae deletion strains, locus YOL147C, strain pex11, hits give low values",1.01
same,normalized growth,"S. cerevisiae deletion strains, locus YOR001W, strain rrp6, hits give low values",1
same,normalized growth,"S. cerevisiae deletion strains, locus YOR061W, strain CKA2, hits give low values",1.01
same,normalized growth,"S. cerevisiae deletion strains, locus YOR069W, strain VPS5, hits give low values",1.01
same,normalized growth,"S. cerevisiae deletion strains, locus YOR070C, strain gyp1, hits give low values",1.03
same,normalized growth,"S. cerevisiae deletion strains, locus YOR080W, strain dia2, hits give low values",1.09
same,normalized growth,"S. cerevisiae deletion strains, locus YOR083W, strain WHI5, hits give low values",1.01
same,normalized growth,"S. cerevisiae deletion strains, locus YOR106W, strain vam3, hits give low values",1.02
same,normalized growth,"S. cerevisiae deletion strains, locus YOR136W, strain idh2, hits give low values",1.06
same,normalized growth,"S. cerevisiae deletion strains, locus YOR144C, strain elg1, hits give low values",0.997
same,normalized growth,"S. cerevisiae deletion strains, locus YOR184W, strain ser1, hits give low values",1.05
same,normalized growth,"S. cerevisiae deletion strains, locus YOR231W, strain MKK1, hits give low values",1.02
same,normalized growth,"S. cerevisiae deletion strains, locus YOR265W, strain rbl2, hits give low values",1.01
same,normalized growth,"S. cerevisiae deletion strains, locus YOR270C, strain vph1, hits give low values",1.05
same,normalized growth,"S. cerevisiae deletion strains, locus YOR290C, strain snf2, hits give low values",1
same,normalized growth,"S. cerevisiae deletion strains, locus YOR316C, strain cot1, hits give low values",1.03
same,normalized growth,"S. cerevisiae deletion strains, locus YPL051W, strain arl3, hits give low values",1.02
same,normalized growth,"S. cerevisiae deletion strains, locus YPL055C, strain LGE1, hits give low values",1.06
same,normalized growth,"S. cerevisiae deletion strains, locus YPL078C, strain atp4, hits give low values",1.02
same,normalized growth,"S. cerevisiae deletion strains, locus YPL106C, strain sse1, hits give low values",1.03
same,normalized growth,"S. cerevisiae deletion strains, locus YPL240C, strain hsp82, hits give low values",1
same,normalized growth,"S. cerevisiae deletion strains, locus YPL256C, strain CLN2, hits give low values",1.06
same,normalized growth,"S. cerevisiae deletion strains, locus YPR119W, strain clb2, hits give low values",0.986
same,normalized growth,"S. cerevisiae deletion strains, locus YPR141C, strain kar3, hits give low values",1
same,normalized growth,"S. cerevisiae deletion strains, locus YPR163C, strain tif3, hits give low values",1
same,normalized growth,"S. cerevisiae deletion strains, locus YPR167C, strain met16, hits give low values",1.05
same,normalized growth,"S. cerevisiae deletion strains, strain wtn01, hits give low values",1
same,normalized growth,"S. cerevisiae strains, strain wild type, hits give low values",1.02

# — PubChem BioAssay AID1159580 (chemical genetic matrix, 2015)
